# CHO-K1 Ca antag: M1 antagonist counterscreen hit in parental CHO-K1 cells; inhibition, % at 3 µM; AID 602250; 0.6% of 360,000 active; ATP-induced calcium, Fluo-8 fluorescence;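 active = inhibition above a per-plate cutoff, the plate's mean sample inhibition plus 3 SD, cut at about 24% in these data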;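 note: 0% = DMSO plus EC80 ATP and 100% = DMSO alone without ATP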
# M1 antag: blocks human M1 muscarinic receptor; P11229; CHO-K1 hM1, Fluo-8 calcium fluorescence, ACh EC80 antagonist; inhibition, % at 3 µM; 1.3% of 360,000 active; AID 588852;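 active = percent inhibition above its own plate's cutoff, namely the mean of that plate's compound wells plus 3 SD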;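 note: peak over basal fluorescence ratio during 140 s after agonist addition; 0% = ACh EC80 plus DMSO and 100% = DMSO alone without agonist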
# Target sequence (P11229 whole entry, looked up): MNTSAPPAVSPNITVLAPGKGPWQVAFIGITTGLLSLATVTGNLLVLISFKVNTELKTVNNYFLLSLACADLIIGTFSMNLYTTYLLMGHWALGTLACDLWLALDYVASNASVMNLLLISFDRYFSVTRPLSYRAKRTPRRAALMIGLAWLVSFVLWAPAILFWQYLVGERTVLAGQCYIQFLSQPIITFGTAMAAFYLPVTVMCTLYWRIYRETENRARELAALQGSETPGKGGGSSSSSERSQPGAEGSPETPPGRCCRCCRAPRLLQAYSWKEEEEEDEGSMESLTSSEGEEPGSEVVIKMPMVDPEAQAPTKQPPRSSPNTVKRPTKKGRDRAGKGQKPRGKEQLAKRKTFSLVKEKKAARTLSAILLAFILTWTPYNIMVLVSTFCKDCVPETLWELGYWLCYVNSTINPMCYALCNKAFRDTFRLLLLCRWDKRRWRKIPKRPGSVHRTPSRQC
# CHO-K1 Ca PAM: counter-screen for M1 PAMs: effect in parental CHO-K1 cells; ATP EC20, Fluo-8 calcium fluorescence; 0% at ATP EC20, 100% at ATP max; 0.02% of 360,000 active; activation, % at 3 µM;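 active = activation above the run cutoff, the mean activation of all test compounds plus 3 SD, cut at about 40% in these data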;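 note: peak over basal fluorescence ratio in a 140 s read after ATP addition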
# M1 PAM: human CHRM1 positive allosteric modulation | P11229 | 0.088% of 360,000 active | activation, % at 3 µM | AID 588819 | CHO-K1 hM1, Fluo-8 calcium fluorescence, ACh EC20; 0% = ACh EC20, 100% = maximal ACh; in the data active = activation above about 19%, passing the limit was not always enough
# CHRM1 agonist: activates human CHRM1 receptor. P11229. activation, % at 3 µM. CHO-K1 hM1, Fluo-8 calcium fluorescence, agonist mode; 0% DMSO, 100% acetylcholine EC100. 0.33% of 360,000 active;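 active = activation above the run's mean compound activation plus 3 SD, cut at about 16% in these data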;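 note: peak over basal fluorescence ratio within a 140 s kinetic read after compound addition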
# M1 ag parental: nonselective activator or artifact in parental CHO-K1 cells | AID 602248 | 0.48% of 360,000 active | activation, % at 3 µM | Fluo-8 calcium fluorescence; scaled to maximal ATP response, vehicle zero; in the data active = activation above about 15%;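 note: untransfected CHO-K1 host cells lacking M1 receptor as counterscreen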
# * hit, by the source's call; · = no result shown. Hits are enriched below; roughly 2.3% of the tested compounds scored in any of these assays.
SMILES,CHO-K1 Ca antag,M1 antag,CHO-K1 Ca PAM,M1 PAM,CHRM1 agonist,M1 ag parental
Cc1onc(-c2c(Cl)cccc2Cl)c1C(=O)Nc1ccc(N2CCOCC2)cc1,-6.8,-9.8,-5.8,5.0,-2.2,2.2
COc1cc(Cl)ccc1OCc1cc(C(=O)N2CCN(C)C(=O)[C@@H]2C)no1,-9.8,-8.2,0.4,3.1,-1.4,1.0
CCN(CC)CC#CC(O)(c1ccccc1)c1ccccc1,-22.7,99.4*,17.5,-37.8,-15.7,3.7
CCn1c(SCC(=O)OC(C)C)nnc1-c1ccccc1OC,-14.2,-1.7,15.6,7.3,-3.9,0.5
CC(Oc1ccc(C(C)(C)C)cc1)c1ccnc2nc(/N=C/N(C)C)nn12 (stereo unspecified),-2.4,54.1*,8.7,-21.4,-7.5,1.6
O=[N+]([O-])c1cc2c(c([N+](=O)[O-])c1)Nc1ccccc1O2,11.7,-4.8,0.1,-1.4,4.7,16.8*
CC(Oc1ccccc1)C(=O)Nc1ccc(S(=O)(=O)N2CCCC2)cc1 (stereo unspecified),0.4,-7.5,-10.9,-3.9,-10.1,2.6
CCCn1c(NC(=O)c2ccc(Cl)c(S(=O)(=O)N3CCCC3)c2)nc2ccccc21,15.8,35.1*,-13.7,-13.3,-2.6,1.2
Cc1ccc(S(=O)(=O)Nc2ccc3c(c2)nc(CCN2CCCCC2)n3C)cc1,5.0,15.2,-2.4,-11.4,-7.4,-0.3
COC(=O)CC1C(=O)NCCN1C(=O)CSc1nc2ccc([N+](=O)[O-])cc2s1 (stereo unspecified),-4.3,2.4,6.2,2.2,-2.8,1.0
CC1=NN(c2ccccc2)C(=O)/C1=C\C=C1\N(C)c2ccccc2C1(C)C,8.2,11.4,2.0,-5.8,13.4,8.2
NC(CSC(c1ccccc1)(c1ccccc1)c1ccccc1)C(=O)O (stereo unspecified),-10.6,39.9*,17.6,-25.4,-7.7,-0.1
CSc1ccc(S(=O)(=O)Nc2ccc3c(c2)NC(=O)CC3)cc1,14.2,5.7,2.1,-8.8,-9.1,16.2*
N#C/C(=C/c1ccc(N2CCOCC2)o1)C(=O)Nc1ccccc1,20.2,31.6,-3.0,-22.6,50.4*,61.4*
C/C(CC(=O)Nc1cc(Cl)ccc1Cl)=N\NC(=O)c1ccccc1Br,-16.1,-7.2,12.1,3.9,-2.8,1.2
Cc1cc(C(C)(C)C)ccc1OCCN1CCCC1,-0.6,-20.5,14.0,0.0,-4.0,0.8
COc1ccc(NC(=O)c2cc(C3CCCCN3S(=O)(=O)c3c(C)noc3C)on2)c(C)c1 (stereo unspecified),-7.3,-15.0,10.4,7.8,-6.4,1.4
CC(=O)c1ccc(OCCCC(=O)OCC(=O)N2CCN(S(=O)(=O)c3ccc(C)cc3C)CC2)cc1,14.3,28.8*,-2.5,-8.7,3.4,17.8*
CCCCN(C(=O)NC(=O)Nc1ccc(C)cn1)S(C)(=O)=O,-1.7,-9.1,11.9,10.2,-1.9,11.2
NCCCNC(=O)c1ccc(/C=N/O)nc1,-11.8,0.2,6.0,3.2,-2.3,0.2
CC1CCN(C(=O)c2ccc(CSc3nc4ccncc4n3Cc3ccc(F)cc3)cc2)CC1,3.6,38.0*,12.7,-27.1,-12.1,1.0
C[C@@H]1CN([C@H](C)CO)C(=O)CCCn2nncc2CO[C@H]1CN(C)Cc1cccnc1,-10.5,-3.1,5.3,-3.8,-7.3,0.5
O=C(O)CC(c1ccc(F)cc1F)N1Cc2ccccc2C1=O (stereo unspecified),-3.9,15.0,12.7,-9.0,-1.9,6.0
Cc1ccc(-c2c(C(=O)N/N=C/c3ccco3)nnn2-c2nonc2N)cc1,-7.1,9.4,28.4,-2.8,7.4,15.7*
CCOC(=O)C1CCN(C(=O)CNC(=O)c2nn(-c3ccc(OC)c(Cl)c3)c(=O)c3ccccc23)CC1,4.9,7.2,3.0,1.6,-8.0,4.4
SMILES,CHO-K1 Ca antag,M1 antag,CHO-K1 Ca PAM,M1 PAM,CHRM1 agonist,M1 ag parental
COc1ccc(/C=N/NC(=O)/C(=C/c2ccccc2)CCO)cc1,-2.9,2.1,-4.0,29.0*,-4.8,0.2
O=C(NCC(c1ccco1)N1CCCC1)c1ccccc1F (stereo unspecified),-5.3,-8.7,16.7,3.5,-6.9,0.1
CC(C)C[C@H]1CN=C(Nc2ccccc2)N1CCc1ccc(F)cc1,22.6,25.0,-16.6,-32.4,50.2*,64.2*
CC(O)CNc1nc(NCc2ccccc2)c2cnn(C)c2n1 (stereo unspecified),-7.9,1.1,-5.8,0.4,-1.8,1.2
CC1CC(C)CN(C(=O)CCn2c(=O)oc3ccccc32)C1 (stereo unspecified),-1.5,-15.2,8.9,13.1,-2.7,0.4
Cc1ccoc1C(=O)N1CCN(C(=O)c2occc2C)CC1,-8.6,-9.6,-8.9,7.5,-2.9,0.6
CCCOc1ccc(-c2c(C(=O)N/N=C(\C)c3cccs3)nnn2-c2nonc2N)cc1,0.3,-10.6,-0.1,8.6,-0.2,-0.8
COC(=O)C1CCN(Cc2ccc(OCCCN3CCN(c4ccc([N+](=O)[O-])cc4)CC3)cc2)CC1,3.8,47.9*,5.7,-24.6,-5.3,13.1
CCCCCCCCCCOC(=O)Cn1c(COc2ccc(Cl)cc2)[n+](C)c2ccccc21,1.2,43.0*,13.9,-20.2,-4.5,12.5
COc1cccc(CN2CCN(Cc3[nH]c4ccccc4c3C)CC2CCO)c1 (stereo unspecified),-0.2,-0.9,-0.8,3.3,-6.8,21.7*
Cc1onc(-c2ccccc2)c1C(=O)NNC(=O)c1ccccc1O,-10.1,-6.1,8.9,3.7,-2.6,1.1
Cc1ccccc1OCC(=O)OCC(=O)NC1CCCC(C)C1C (stereo unspecified),8.3,2.3,-22.4,2.5,-0.2,-0.3
Cc1cc(O)ccc1-c1cccc2nccn12,-19.6,-7.6,11.0,0.1,-3.7,2.5
CCCCn1c(/N=C/c2ccc(N(C)C)cc2)nc2ccccc21,15.1,-23.4,-1.9,20.7*,2.3,0.4
Nc1ccc(-c2nc3ccc(C(=O)O)cc3s2)cc1,-1.7,-1.9,18.8,11.6,-12.3,0.3
COc1ccc(S(=O)(=O)N2CCN=C2SCc2cccc(F)c2)cc1,-5.6,7.9,-1.2,-3.9,-3.7,0.8
Cc1ccccc1C(=O)N1CC(=O)Nc2ccc(F)cc2C1c1ccccc1 (stereo unspecified),6.5,-0.8,10.9,-1.2,-3.4,23.5*
Cc1ccccc1C(=O)N1CCN(c2ccc(NC(=O)c3ccc4c(c3)OCCO4)cc2)CC1,0.1,18.2,-14.8,-15.6,4.5,19.1*

# High-throughput results (PubChem)
